Only some compounds are listed: those with a hit (about 21% of all), similar ones and a draw of the others.
Pf growth 96h: Primary qHTS for delayed death inhibitors of the malarial parasite plastid, 96 hour incubation. P. falciparum luciferase reporter growth, 96 h. Potency, µM (top dose mostly 28.7 µM), without a hit: at the top dose activity change, negative = inhibition, usual class: inhibitors. 320,000 tested, 6.9% active; note: potency is the fitted concentration of half-maximal effect; % is set by controls: 0 for no effect and ±100 for the full control effect
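Erythrocytes infected with luciferase-expressing P. falciparum were dispensed at 2% hematocrit and 0.05% parasitemia (final), then incubated with compounds 96 hours at 37 C in 5% CO2. Luminescence after detection reagent addition reported growth.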
NS1 function inh: qHTS Assay for Inhibitors of Influenza NS1 Protein Function; Potency, µM (doses to about 46.1 µM), for inactives: at the top dose activity, positive = more growth; 270,000 tested, 0.4% active; AID 2326, 2010; calls by dose curve; note: potency is the fitted concentration of half-maximal effect; actives are rising curves; nearly all actives have a fitted effect of over 50% in size
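Read-out: OD600 growth recovery of NS1-expressing budding yeast. Cells grown overnight at 30C in -URA glucose medium, washed, resuspended and diluted 1:100 in 2% galactose assay medium, pH 6.0. Same strain lacking NS1 served as positive control.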
Pf growth 48h: Primary qHTS for delayed death inhibitors of the malarial parasite plastid, 48 hour incubation; P. falciparum luciferase growth in erythrocytes, 48 h; Potency, µM (top dose mostly 28.7 µM), for inactives: top-dose activity change, negative = inhibition, hits mostly inhibitors; 310,000 tested, 5.9% active; AID 504832, 2011; note: potency is the fitted concentration of half-maximal effect; % is set by controls: 0 for no effect and ±100 for the full control effect
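Luciferase-expressing parasites in RBCs, 2% Hct / 0.1% parasitemia final; RPMI 1640 + 0.5% Albumax; 37 C, 5% CO2, one generation; luminescence read-out, lower signal = inhibition.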
Shiga inhibitor: A qHTS for Small Molecule Inhibitors of Shiga Toxin | Vero cells, Shiga toxin protein synthesis inhibition reporter | inhibition, % at 38.7 µM | 290,000 tested, 9.2% active | AID 2315, 2010; in the data active = inhibition mostly above about 28%, no sharp cut-off; inactive = mostly below about 43%; note: 0% is about no effect
Cycloheximide cs: Cycloheximide Counterscreen for Small Molecule Inhibitors of Shiga Toxin; cell reporter, cycloheximide protein synthesis inhibition counterscreen; max response, %; 300,000 tested, 12% active; AID 2314, 2010; in the data active = max response mostly above about 13%, no sharp cut-off; inactive = mostly below about 14%; note: read at 38.3 µM for the half of the compounds with a filed dose; 0% is about no effect
Starred values were filed as active, the others as inactive; i = inactive; ? = inconclusive; . = no result shown; + = active, no number; [ ] = another dose, or the depositor's remark. Unless noted, calls come from the whole dose curve; as a rule, active = well fitted inhibition curve with a large enough effect; inconclusive = small, poorly fitted or top-dose-only effect, or another doubt; inactive = no such curve, though single readings can be large or run the other way.

SMILES	Pf growth 96h	NS1 function inh	Pf growth 48h	Shiga inhibitor	Cycloheximide cs
COc1ccc(C(=O)NCC(=O)OCC(=O)NCCC2=CCCCC2)cc1	12.3%	-2.9%	?	29.4	-2.7
C=CCNC(=S)N/N=C/c1cccc([N+](=O)[O-])c1	?	.	-9.9%	16.5	5.9
O=C(CN1CCN(c2ccccc2O)CC1)Nc1ccc(S(=O)(=O)N2CCCCCC2)cc1	10.4µM*	.	?	.	.
COc1cc(/C=C2\SC(=Nc3ccc(F)cc3)N(c3ccc(F)cc3)C2=O)ccc1OCC(=O)O	8.0%	.	?	-9.4	-2.5
COc1ccc(CNC(=O)C(c2ccncc2)N(C(=O)Cc2cccs2)c2ccccc2C)cc1 (centres undefined)	6.9%	-28.8%	?	1.5	-3.3
O=C(O)c1ccc(NC2=C(N3CCOCC3)C(=O)c3ccccc3C2=O)cc1	-5.1%	8.2%	-11.6%	14.8	-0.9
CCOc1ccc(Br)cc1S(=O)(=O)Nc1ccccc1N1CCOCC1	.	-30.8%	8.28µM*	-7.2	9.4
O=S(=O)(O)CC(S)CS (centres undefined)	-16.5%	.	1.6%	.	.
CCCN(Cc1ccc(N(CC)CC)cc1)CC1CC1	1.47µM*	-0.9%	11.7µM*	-21.5	-0.2
Cc1cc(C)c(S(=O)(=O)Nc2cc(SCC(=O)O)c(O)c3ccccc23)cc1C	2.62µM*	-33.9%	10.4µM*	31.1	6.2
CC(SCc1ccccc1)C(=O)NCc1ccccn1 (centres undefined)	-3.4%	0.0%	?	-7.3	-1.0
COC(=O)c1ccccc1N(C)S(=O)(=O)c1cc2c(cc1C)OCC(=O)N2	?	.	-25.2%	-1.4	-1.6
Cc1cc(NCCOCCO)n2ncc(-c3ccc(Cl)cc3)c2n1	i	-66.2%	443.9%	74.1*	23.1*
COC(=O)NC(=S)Nc1ccc(Oc2ccc(Cl)cc2Cl)c(Cl)c1	13.1µM*	11.3%	?	9.6	-1.4
COc1ccc2c(COC(=O)c3cccc(S(=O)(=O)NCC(C)C)c3)cc(=O)oc2c1	?	3.9%	9.28µM*	36.7	20.5*
O=C(CC(Nc1ccccc1Cl)C(=O)OCC(=O)c1cccs1)c1ccccc1 (centres undefined)	132.2%	-21.5%	318.0%	68.7*	53.3*
C[C@H](NC(=O)c1nc[nH]c1C(=O)N[C@@H](CCCCNC(=O)OC(C)(C)C)C(=O)OC(C)(C)C)C(=O)OC(C)(C)C	13.1µM*	-7.4%	9.28µM*	-6.6	-3.5
COc1ccc(OC)c(NC(=O)c2cc(S(=O)(=O)N(C)C)ccc2N2CCCC2)c1	?	.	13.1µM*	.	.
O=C1C(=O)N(Cc2cccnc2)C(c2ccccn2)/C1=C(/O)c1ccc(Br)cc1 (centres undefined)	0.0%	12.4%	11.5%	20.7	-1.7
COc1ccc(CNC(=O)C[C@H]2C(=O)N(C3CCCCC3)C[C@@H]2Cc2ccccc2)cc1	11.7µM*	21.7%	-7.7%	11.3	-3.3
O=C(CSc1nc2[nH]ncc2c(=O)[nH]1)c1ccc(Cl)cc1	59.0%[1.15 µM]	2.5%	1.3%[1.15 µM]	15.8	5.7
Cn1cc(/C=C2/SC(=O)N(c3ccccc3)C2=O)c2ccccc21	153.9%	15.1%	53.5%	43.4	24.8*
CC(C)c1ccc(NC(=S)Nc2cccc3ccccc23)cc1	-17.1%	-17.7%	?	98.4*	54.8*
CN1CC(=O)N2C(Cc3c([nH]c4ccccc34)[C@H]2c2ccc3c(c2)OCO3)C1=O (some centres undefined)	?	.	-6.2%	.	.
Cc1ccc(S(=O)(=O)N[C@@H](CCCCN)C(=O)CCl)cc1	12µM*	-6.2%	?	.	.
SMILES	Pf growth 96h	NS1 function inh	Pf growth 48h	Shiga inhibitor	Cycloheximide cs
CCOC(=O)c1[nH]c(C)c(CN(CCc2ccccc2)C(=O)CCC(=O)O)c1C	4.15µM*	15.6%	-35.4%	-16.6	-1.8
CN(CC(=O)Nc1c(Cl)cccc1Cl)C(=O)c1ccccc1Cc1ccccc1	?	.	13.1µM*	.	.
Cc1cccc(-c2nnc(SCC(=O)Nc3ncccn3)n2C)c1	3.5%	.	4.8%	-5.5	0.8
COc1cc(C2CC(=O)Oc3cc(C)cc(C)c32)cc(OC)c1OC (centres undefined)	.	.	.	i	9.3
Cc1ccc(S(=O)(=O)N2CCN(CC(=O)Nc3ccnn3C3CCCC3)CC2)cc1	-20.4%	.	?	.	.
COc1ccc2cc(C(=O)/C=C/c3cc(OC)c(OC)c(OC)c3)ccc2c1	?	10.7%	?	11.7	17.2
Cc1ccc(/C=C/C(=O)N2CCCC(C)C2)cc1 (centres undefined)	2.4%	-3.5%	234.7%	+	63.8*
O=C(COc1ccccc1Cl)N1CCc2ccccc21	5.5%	-14.0%	69.4%	100.6*	41.2*
O=C(CCl)NC1(C(F)(F)F)C(=O)Nc2c1c(=O)[nH]c(=O)n2-c1ccccc1 (centres undefined)	14.0%	2.8%	22.9%	13.7	-1.3
CCOC(=O)COc1nc(OC)nc(N2CCOCC2)n1	2.62µM*	4.5%	-7.6%	1.0	-0.7
CC(C)[C@H](NC(=O)[C@H](CC(=O)O)NC(=O)[C@H](CCCCN)NC(=O)[C@@H](N)CCCN=C(N)N)C(=O)N[C@@H](Cc1ccc(O)cc1)C(=O)O	-11.4%	0.3%	4.8%	-10.4	-4.1
Cc1cc(=O)[nH]c(/N=C(\N)Nc2ccc(Cl)cc2)n1	.	-1.0%	.	.	.
O=C(Nc1nnc(SCC(=O)N2CCOCC2)s1)C1CC(=O)N(c2ccccc2)C1 (centres undefined)	?	9.7%	-5.0%	3.3	-2.5
CCOC(=O)c1cnc(/N=C/N(C)C)s1	58.2%	.	102.0%	36.3	27.0
COc1ccccc1-c1nc2c3ccccc3nc(=S)n2[nH]1	1.47µM*	0.7%	4.65µM*	-2.7	-1.7
CC1=Nc2ccccc2N=C(NC(=O)CN2CCN(c3ccc(F)cc3)CC2)C1c1ccccc1 (centres undefined)	?	-12.3%	?	16.1	-2.3
CCn1c2c(c(=N)c3c1CCC3)CCCC2	?	-0.6%	0.522µM*	-3.8	-1.5
COc1cc2c(cc1NC(=O)COC(=O)C1CC(=O)N(Cc3ccco3)C1)oc1ccccc12 (centres undefined)	21.5%	-3.8%	49.3%	63.1	22.6*
CCOc1ccc(NC(=O)c2ccc(NC(=O)c3ccccc3Br)cc2)cc1	11.1%	.	0.0%	.	.
CCCCCCCCCCCC[n+]1ccc2ccccc2c1	3.01µM*	.	0.301µM*	.	.
NS(=O)(=O)c1ccc(CCNC(=O)Cc2ccc(S(=O)(=O)N3CCOCC3)s2)cc1	-8.9%	.	?	.	.
Cc1ccc(S(=O)(=O)N2CCN(C(=O)n3ccnc3)CC2)cc1	7.38µM*	.	?	.	.
O=[N+]([O-])c1ccc(/C=N/Nc2ccc3ccccc3c2)o1	-21.3%	4.7%	-8.6%	126.0*	57.5*
C=CCn1cccc(C(=O)Nc2ccc(N(C)C)cc2)c1=O	118.5%	-6.8%	100.6%	89.9*	38.6*
Cn1cccc1C(=O)OCC(=O)Nc1ccc2c(c1)OCO2	239.7%	3.7%	250.2%	64.4*	32.9*
